Test results published in PubChem BioAssay AID493054 (Broad Institute, 2011).
Measured potencies and affinities stand elsewhere. Activity calls are given as the source filed them.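 The calls were made as follows: active = viability loss with fitted half-maximal dose at most ten times the highest valid dose tested; inconclusive = flat viability loss between 30 and 70%, or poor curve fit; inactive = the rest, including flat curves or rising signal.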

Assay: cytotoxicity in BJeH fibroblasts, dose response, counter-screen for Ras selective lethality project, BJeH cells, dry powder (AID 493054)
Details: Alamar Blue fluorescence, 48 h; series mostly up to 45 µM

Structure (SMILES)	outcome
COCC(=O)N(c1ccc(OC)c(Cl)c1)C(C(=O)NCCc1ccccc1)c1cccs1 (centres undefined)	inactive
COc1ccc(N(C(=O)CO)C(C(=O)NCCc2ccccc2)c2cccs2)cc1Cl (centres undefined)	inactive
CCC(=O)N(c1ccc(OC)c(Cl)c1)C(C(=O)NCCc1ccccc1)c1cccs1 (centres undefined)	inactive
O=C(c1[nH]ncc1[N+](=O)[O-])N1CCN(C(c2ccccc2)c2ccccc2)CC1	inactive
